# Calls of active or inactive are those of the source. How the source made its calls: active means hit-call score of the fitted dose curve at least 0.9, where 1 is the maximum; inactive means score below 0.9.
# Tested on: not listed separately
# Experiment: ATG_SREBP_CIS: Attagene CIS-FACTORIAL HepG2 Assay for human Sterol Regulatory Element Binding (SREBP) (AID 2282962)
# Conditions: HepG2 Attagene cis-factorial SREBP reporter, mRNA; actives raise or lower the signal
# In short: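 Transfected HepG2 (cis-regulated reporter library, endogenous TFs) → compound 24 h → total RNA → oligo(dT) RT → reporter-specific PCR → FAM primer extension, HpaI cut → CE fluorescence. Fit bidirectional vs DMSO.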
Structure (SMILES),outcome,AC50
COC(=O)NS(=O)(=O)c1ccc(N)cc1,inactive,–
CC(C)(C)C(=O)C(Oc1ccc(Cl)cc1)n1cncn1 (configuration not stated),inactive,–
Cc1c(COC(=O)[C@@H]2[C@H](/C=C(\Cl)C(F)(F)F)C2(C)C)cccc1-c1ccccc1,inactive,–
CCOC(=O)C(C)OC(=O)c1cc(Oc2ccc(C(F)(F)F)cc2Cl)ccc1[N+](=O)[O-] (configuration not stated),–,19.3 µM (active)
CCN(CC)c1nc(C)cc(OP(=S)(OC)OC)n1,inactive,–
COCC(=O)N(c1c(C)cccc1C)C(C)C(=O)OC (configuration not stated),inactive,–
CCCCC(C#N)(Cn1cncn1)c1ccc(Cl)cc1 (configuration not stated),–,12.6 µM (active)
Nc1cnn(-c2ccccc2)c(=O)c1Cl,inactive,–
CC(C)C1(C)N=C(c2ncccc2C(=O)O)NC1=O (configuration not stated),inactive,–
N#Cc1c(Cl)cccc1Cl,inactive,–
CCNC(=O)NC(=O)C(C#N)=NOC,inactive,–
Cc1cc(C)nc(Nc2ccccc2)n1,–,23 µM (active)
CC(C)=CC1C(C(=O)OCc2coc(Cc3ccccc3)c2)C1(C)C (configuration not stated),inactive,–
COCc1cnc(C2=NC(C)(C(C)C)C(=O)N2)c(C(=O)O)c1 (configuration not stated),inactive,–
CCOc1nc(F)cc2nc(S(=O)(=O)Nc3c(Cl)cccc3Cl)nn12,inactive,–
CCN(CC)C(=O)C(C)Oc1cccc2ccccc12 (configuration not stated),–,28.8 µM (active)
CS(=O)(=O)c1cc(C(F)(F)F)ccc1C(=O)c1cnoc1C1CC1,inactive,–
CNC(=O)N(C)c1nnc(C(C)(C)C)s1,inactive,–

Structure (SMILES),outcome,AC50
COC(=O)NC(=S)Nc1ccccc1NC(=S)NC(=O)OC,inactive,–
CCOP(=O)(OCC)Oc1nc(Cl)c(Cl)cc1Cl,–,15.6 µM (active)
CC(C)N1C(=O)N(c2ccccc2)CSC1=NC(C)(C)C,inactive,–
COP(=S)(OC)SCn1nnc2ccccc2c1=O,–,19.8 µM (active)
O=C(Nc1ccccc1-c1ccc(Cl)cc1)c1cccnc1Cl,inactive,–
O=P(O)(O)CCCl,inactive,–
C=CCOC(=O)C(C)(C)OC(=O)c1cc(-n2c(=O)cc(C(F)(F)F)n(C)c2=O)ccc1Cl,inactive,–
O=c1n(Cl)c(=O)n(Cl)c(=O)n1Cl,inactive,–
Clc1nc(Cl)nc(Nc2ccccc2Cl)n1,inactive,–
CC1(C)CON(Cc2ccccc2Cl)C1=O,inactive,–
COC(=O)c1c(C(F)F)nc(C(F)(F)F)c(C2=NCCS2)c1CC(C)C,inactive,–
CO/N=C(/C1=NOCCO1)c1ccccc1Oc1ncnc(Oc2ccccc2Cl)c1F,–,1.25 µM (active)
CCOc1cc(C(C)(C)C)ccc1C1COC(c2c(F)cccc2F)=N1 (configuration not stated),inactive,–
CCSC(=O)N1CCCCCC1,inactive,–
COc1cc(OC)nc(NC(=O)NS(=O)(=O)c2ncccc2OCC(F)(F)F)n1,inactive,–
CSC(=O)c1c(C(F)F)nc(C(F)(F)F)c(C(=O)SC)c1CC(C)C,inactive,–
CC(C)Oc1cccc(NC(=O)c2ccccc2C(F)(F)F)c1,inactive,–
CN=C=S,–,13.1 µM (active)

# Target: Signal transducer and activator of transcription 3 (Homo sapiens) (UniProt P40763)
# Experiment: ATG_STAT3_CIS: Attagene CIS-FACTORIAL HepG2 Assay for human Signal Transducer and Activator of Transcription 3 (STAT3) (AID 2282963)
# Conditions: HepG2, Attagene cis-factorial STAT3 reporter transcription; actives raise or lower the signal
# In short: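 Transcript-level reporter assay. HepG2 transient MRTU transfection, 24 h exposure, fluorescence detection after RT-PCR and CE; DMSO baseline.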
# Signal transducer and activator of transcription 3 (Homo sapiens), sequence (P40763 whole entry, looked up): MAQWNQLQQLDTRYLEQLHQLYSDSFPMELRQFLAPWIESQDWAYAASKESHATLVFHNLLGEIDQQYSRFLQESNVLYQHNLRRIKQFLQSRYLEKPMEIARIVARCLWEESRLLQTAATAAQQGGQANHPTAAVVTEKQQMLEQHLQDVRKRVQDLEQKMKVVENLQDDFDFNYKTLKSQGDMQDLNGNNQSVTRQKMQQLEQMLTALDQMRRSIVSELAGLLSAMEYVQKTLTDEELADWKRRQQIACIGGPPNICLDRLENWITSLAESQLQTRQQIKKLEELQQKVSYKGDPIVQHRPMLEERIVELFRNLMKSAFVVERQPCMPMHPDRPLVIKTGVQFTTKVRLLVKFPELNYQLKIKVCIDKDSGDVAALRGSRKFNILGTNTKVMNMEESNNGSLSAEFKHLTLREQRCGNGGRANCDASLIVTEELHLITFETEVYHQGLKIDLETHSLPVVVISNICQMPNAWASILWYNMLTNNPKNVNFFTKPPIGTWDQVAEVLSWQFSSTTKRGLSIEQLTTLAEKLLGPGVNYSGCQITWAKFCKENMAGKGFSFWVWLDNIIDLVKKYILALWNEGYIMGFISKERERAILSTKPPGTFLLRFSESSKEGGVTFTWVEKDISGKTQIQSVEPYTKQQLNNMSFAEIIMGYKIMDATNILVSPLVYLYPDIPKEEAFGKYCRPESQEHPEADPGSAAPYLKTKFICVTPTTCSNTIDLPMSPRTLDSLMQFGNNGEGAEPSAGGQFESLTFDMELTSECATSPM
row,Structure (SMILES),outcome
1,COC(=O)NS(=O)(=O)c1ccc(N)cc1,inactive
2,CC(C)(C)C(=O)C(Oc1ccc(Cl)cc1)n1cncn1 (configuration not stated),inactive
3,Cc1c(COC(=O)[C@@H]2[C@H](/C=C(\Cl)C(F)(F)F)C2(C)C)cccc1-c1ccccc1,inactive
4,CCOC(=O)C(C)OC(=O)c1cc(Oc2ccc(C(F)(F)F)cc2Cl)ccc1[N+](=O)[O-] (configuration not stated),inactive
5,CCN(CC)c1nc(C)cc(OP(=S)(OC)OC)n1,inactive
6,COCC(=O)N(c1c(C)cccc1C)C(C)C(=O)OC (configuration not stated),inactive
7,CCCCC(C#N)(Cn1cncn1)c1ccc(Cl)cc1 (configuration not stated),inactive
8,Nc1cnn(-c2ccccc2)c(=O)c1Cl,inactive
9,CC(C)C1(C)N=C(c2ncccc2C(=O)O)NC1=O (configuration not stated),inactive
10,N#Cc1c(Cl)cccc1Cl,inactive
11,CCNC(=O)NC(=O)C(C#N)=NOC,inactive
12,Cc1cc(C)nc(Nc2ccccc2)n1,inactive
13,CC(C)=CC1C(C(=O)OCc2coc(Cc3ccccc3)c2)C1(C)C (configuration not stated),inactive
14,COCc1cnc(C2=NC(C)(C(C)C)C(=O)N2)c(C(=O)O)c1 (configuration not stated),inactive
15,CCOc1nc(F)cc2nc(S(=O)(=O)Nc3c(Cl)cccc3Cl)nn12,inactive
16,CCN(CC)C(=O)C(C)Oc1cccc2ccccc12 (configuration not stated),inactive
17,CS(=O)(=O)c1cc(C(F)(F)F)ccc1C(=O)c1cnoc1C1CC1,inactive
18,CNC(=O)N(C)c1nnc(C(C)(C)C)s1,inactive

row,Structure (SMILES),outcome
1,COC(=O)NC(=S)Nc1ccccc1NC(=S)NC(=O)OC,inactive
2,CCOP(=O)(OCC)Oc1nc(Cl)c(Cl)cc1Cl,inactive
3,CC(C)N1C(=O)N(c2ccccc2)CSC1=NC(C)(C)C,inactive
4,COP(=S)(OC)SCn1nnc2ccccc2c1=O,inactive
5,O=C(Nc1ccccc1-c1ccc(Cl)cc1)c1cccnc1Cl,inactive
6,O=P(O)(O)CCCl,inactive
7,C=CCOC(=O)C(C)(C)OC(=O)c1cc(-n2c(=O)cc(C(F)(F)F)n(C)c2=O)ccc1Cl,inactive
8,O=c1n(Cl)c(=O)n(Cl)c(=O)n1Cl,inactive
9,Clc1nc(Cl)nc(Nc2ccccc2Cl)n1,inactive
10,CC1(C)CON(Cc2ccccc2Cl)C1=O,inactive
11,COC(=O)c1c(C(F)F)nc(C(F)(F)F)c(C2=NCCS2)c1CC(C)C,inactive
12,CO/N=C(/C1=NOCCO1)c1ccccc1Oc1ncnc(Oc2ccccc2Cl)c1F,inactive
13,CCOc1cc(C(C)(C)C)ccc1C1COC(c2c(F)cccc2F)=N1 (configuration not stated),inactive
14,CCSC(=O)N1CCCCCC1,inactive
15,COc1cc(OC)nc(NC(=O)NS(=O)(=O)c2ncccc2OCC(F)(F)F)n1,inactive
16,CSC(=O)c1c(C(F)F)nc(C(F)(F)F)c(C(=O)SC)c1CC(C)C,inactive
17,CC(C)Oc1cccc(NC(=O)c2ccccc2C(F)(F)F)c1,inactive
18,CN=C=S,inactive

# From PubChem BioAssay (EPA / NIEHS)
